# Measured values published in PubChem BioAssay (Tox21).
# Results filed as inconclusive are left out. Entries that show only a call come without a potency. Calls of active or inactive are those of the source. Calls follow the shape of the dose curve; as a rule, active = well fitted activation curve with a large enough effect in the repeat runs; inconclusive = weak or mixed curves; inactive = flat fitted curve, though single readings scatter.
# Assay: A CellTox Green Cytotoxicity Assay to monitor cytotoxicity in HepG2 cells - 24 hour (AID 1224878); also: nearly all actives have a fitted effect of over 45% in size
# Conditions: CellTox Green fluorescence; series mostly up to 76.8 µM
# Procedure, shortened: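 Cytotoxicity was tracked as dead-cell DNA fluorescence in HepG2 cells treated with test compounds at 37 C; each time-point value comes from one kinetic series spanning 0, 8, 16, 24, 32 and 40 h.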
SMILES,Potency,cytotoxicity
O=C(NC(Cc1cc(=O)[nH]c2ccccc12)C(=O)O)c1ccc(Cl)cc1 (configuration not stated),inactive,
CC(C)(O)CCc1ccccc1,inactive,
Cc1ccc(N(CCO)CCO)cc1,inactive,
CSCC[C@H](NC(=O)[C@H](Cc1c[nH]c2ccccc12)NC(=O)CCNC(=O)OC(C)(C)C)C(=O)N[C@@H](CC(=O)O)C(=O)N[C@@H](Cc1ccccc1)C(N)=O,inactive,
O=CNNC=O,inactive,
CCOc1ncc(F)c(=O)[nH]1,inactive,
O=C(O)CNC(=O)c1ccccc1I,inactive,
Cc1cc(CCC(=O)OCCOCCOCCOC(=O)CCc2cc(C)c(O)c(C(C)(C)C)c2)cc(C(C)(C)C)c1O,inactive,
Nc1ccn([C@H]2CS[C@@H](CO)O2)c(=O)n1,inactive,
Cc1ccc(S(=O)(=O)NC(=O)NC2CCCCC2)cc1,inactive,
COC(=O)Nc1nc2ccc(C(=O)C3CC3)cc2[nH]1,inactive,
FC(F)(F)C(F)(F)C(F)(F)C(F)(F)CCI,inactive,
CCCCCCOC(=O)CCCCC,inactive,
O=C(O)CCC(=O)c1ccc(-c2ccccc2)cc1,inactive,
CCC(CO)(CO)CO,inactive,
C=CCOC(=O)COCCC(C)C,inactive,
CCCCCCCC/C=C/C(=O)O,inactive,
Nc1nc(-c2ccc([N+](=O)[O-])cc2)cs1,inactive,
COC(OC)OC,inactive,
O=c1[nH]c2cc(C(F)(F)F)c(N3CCOCC3)cc2n(CP(=O)(O)O)c1=O,inactive,
CCCCCCCCCCCCCCN(C)C,,-3.33% [at 15.8 µM] (inactive)
CCC(Cl)CC(Cl)C(Cl)C(Cl)C(Cl)C(C)Cl (configuration not stated),,2.51% [at 15.8 µM] (inactive)
CCCCCCCCCCCCCCCC(=O)OCC,inactive,
COc1ccc(CCN(C)CCCN2CCc3cc(OC)c(OC)cc3CC2=O)cc1OC,inactive,
CCCCC[C@H](O)/C=C/[C@H]1[C@H](O)CC(=O)[C@@H]1C/C=C\CCCC(=O)O,inactive,
CCCC(=O)OC(=O)CCC,inactive,
CC[C@H]1OC(=O)[C@H](C)[C@@H](O[C@H]2C[C@@](C)(OC)[C@@H](O)[C@H](C)O2)[C@H](C)[C@@H](O[C@@H]2O[C@H](C)C[C@H](N(C)C)[C@H]2O)[C@](C)(O)C[C@@H](C)CN(C)[C@H](C)[C@@H](O)[C@]1(C)O,inactive,
